According to PubChem BioAssay (EPA / NIEHS):
Records with an inconclusive call do not appear. Active and inactive are the calls of the source. Rule for the calls, unless noted: active = hit-call score of the fitted dose curve at least 0.9, where 1 is the maximum; inconclusive = response in the unintended direction; inactive = score below 0.9.

Key:
[1] = TOX21_p53_BLA_p2_viability: Viability Assessment in the Tox21 HCT-116 p53 Agonism Beta-lactamase Assay, Phase 2 (AID 2283591);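 note: compound exposure lasted 16 h at 37 °C; actives lower the ATP signal meaning cytotoxicity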
How it was run: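 HCT-116 p53-bla cells (4000/well) rested 5 h at 37C, then received compounds in DMSO (217-fold dilution) for 16 h at 37C, 5% CO2. After the CCF4 read, CellTiter-Glo was added; ATP luminescence was read after 30 min at room temperature.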

[2] = molecular target: Cellular tumor antigen p53 (Homo sapiens) (UniProt P04637); assay: TOX21_p53_BLA_p2_ratio: Tox21 HCT-116 p53 Agonism Beta-lactamase Assay, Ratio, Phase 2 (AID 2283592)
Chain of Cellular tumor antigen p53 (Homo sapiens) (P04637 whole entry, looked up): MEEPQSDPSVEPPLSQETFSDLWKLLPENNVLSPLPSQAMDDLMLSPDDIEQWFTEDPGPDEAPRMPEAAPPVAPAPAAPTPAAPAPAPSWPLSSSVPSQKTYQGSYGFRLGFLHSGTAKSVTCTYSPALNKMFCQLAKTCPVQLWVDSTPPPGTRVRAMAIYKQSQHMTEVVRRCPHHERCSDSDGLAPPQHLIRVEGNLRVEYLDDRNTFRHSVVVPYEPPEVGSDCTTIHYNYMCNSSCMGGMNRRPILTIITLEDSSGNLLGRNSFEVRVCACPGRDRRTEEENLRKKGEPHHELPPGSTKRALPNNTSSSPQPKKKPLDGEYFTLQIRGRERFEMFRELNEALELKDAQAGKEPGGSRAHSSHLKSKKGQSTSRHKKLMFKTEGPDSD
How it was run: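 Ratio endpoint: beta-lactamase cleavage of CCF4-AM, blue (460 nm) over green (530 nm). HCT116 reporter line; 16 h treatment, 37C; substrate 2 h RT.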

[3] = TOX21_p53_BLA_p3_viability: Viability Assessment in the Tox21 HCT-116 p53 Agonism Beta-lactamase Assay, Phase 3 (AID 2283593);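 note: cells exposed to compound for 16 h before reading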
How it was run: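 HCT-116 cells (4000/well) rested 5 h at 37C, then got DMSO compounds by pin tool (217-fold dilution) for 16 h at 37C, 5% CO2. After the bla read, CellTiter-Glo was added and luminescence read at 30 min, room temperature.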

[4] = TOX21_p53_BLA_p5_viability: Viability Assessment in the Tox21 HCT-116 p53 Agonism Beta-lactamase Assay, Phase 5 (AID 2283600)
How it was run: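 Luciferase-coupled ATP quantitation of cells treated for 16 h (37C, 5% CO2) with test chemicals delivered in DMSO via a 217-fold dilution; 4000 cells/well; reagent incubated 30 min at room temperature before luminescence reading.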

[5] = molecular target: Cellular tumor antigen p53 (Homo sapiens) (UniProt P04637); assay: TOX21_p53_BLA_p4_ratio: Tox21 HCT-116 p53 Agonism Beta-lactamase Assay, Ratio, Phase 4 (AID 2283601)
How it was run: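 HCT116 cells carrying an inducible beta-lactamase reporter were plated at 4000 cells/well, rested 5 h, then exposed to compounds in DMSO (217-fold dilution) for 16 h at 37C. CCF4-AM substrate was loaded 2 h at room temperature; 460/530 nm emission ratio scored gain-of-signal versus DMSO.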

[6] = molecular target: Cellular tumor antigen p53 (Homo sapiens) (UniProt P04637); assay: TOX21_p53_BLA_p5_ratio: Tox21 HCT-116 p53 Agonism Beta-lactamase Assay, Ratio, Phase 5 (AID 2283599)
How it was run: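 HCT-116 cells carrying a p53-inducible beta-lactamase reporter were seeded at 4000 cells/well and dosed after 5 h with compound in DMSO (217-fold dilution). After 16 h at 37C, CCF4-AM substrate was added for 2 h, and the 460/530 nm emission ratio was scored as gain-of-signal versus DMSO.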

[7] = CCTE_Harrill_HTTr_Viability_MCF7: CCTE's 6-hour Cell Viability Assessment for the High-Throughput Transcriptomics (HTTr) Platform, in MCF-7 cells cultured in DMEM + 10% fetal bovine serum, Harrill Lab (AID 2284010; active = hit-call score of the fitted dose curve at least 0.9, where 1 is the maximum; inactive = score below 0.9)
How it was run: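 Propidium iodide exclusion, imaged by high-content analysis, gauged viability after a six-hour exposure across eight concentrations. Cells were MCF-7 grown in DMEM with 10% fetal bovine serum; fits run in both directions against DMSO.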

[8] = CCTE_Harrill_HTTr_Apoptosis_MCF7: CCTE's 6-hour Apoptosis Assessment for the High-Throughput Transcriptomics (HTTr) Platform, in MCF-7 cells cultured in DMEM + 10% fetal bovine serum, Harrill Lab (AID 2284011; active = hit-call score of the fitted dose curve at least 0.9, where 1 is the maximum; inactive = score below 0.9)
How it was run: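 MCF-7 cells in DMEM + 10% fetal bovine serum were exposed to chemicals for 6 hours over an eight-point dilution series. Caspase-3/7 activation was imaged by high content imaging with CellEvent Caspase 3/7 Green; bidirectional fitting used DMSO as baseline.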

Measured: outcome

COc1ccc(C2C(=O)c3ccccc3C2=O)cc1
inactive: [1] | [2] | [3] | [4] | [5]

CC1(C)CCC(NC(=O)[C@@H](N)CCC(=O)O)CC1
inactive: [1] | [2] | [3] | [6] | [5]

C[Si](C)(C)C
inactive: [1] | [2] | [3] | [6] | [5]

COc1ccccc1N1CCN(CCCCNC(=O)c2ccc(-c3ccc(C(C)=O)cc3)cc2)CC1
inactive: [1] | [2] | [3] | [4] | [5]

Nc1ccc2cc(S(=O)(=O)O)cc(O)c2c1
inactive: [1] | [2] | [3] | [6] | [5]

COc1ccccc1OCC(O)COC(N)=O (stereo unspecified)
not listed: [5]
inactive: all other assays above

O=C(OCCO)c1ccccc1O
inactive: [1] | [2] | [3] | [5]

CCOC(=O)c1ncn2c1CN(C)C(=O)c1cc(F)ccc1-2
inactive: [1] | [2] | [3] | [4]

Nc1ccc2ccccc2c1S(=O)(=O)O
not listed: [7] | [8]
inactive: all other assays above

O=C1c2ccccc2S(=O)(=O)N1CCCCN1CCN(c2ncccn2)CC1
inactive: [1] | [2] | [3] | [4]

O=C(NCCNCC(O)COc1ccc(O)cc1)N1CCOCC1 (stereo unspecified)
not listed: [7] | [8]
inactive: all other assays above

Cc1cc(O)cc2c1O[C@](C)(CCC[C@H](C)CCC[C@H](C)CCCC(C)C)CC2
not listed: [7] | [8]
inactive: all other assays above

CCCOCCOCCO
inactive: [1] | [2] | [3] | [6] | [5]

C1C[C@@H]2[C@H]3CC[C@H](C3)[C@@H]2C1
inactive: [1] | [2] | [3] | [4] | [5]

O=C1c2ccccc2C(=O)C1c1ccc(Br)cc1
inactive: [1] | [2] | [3] | [4] | [5]

O=C(OC1C[C@H]2CC[C@@H](C1)[N+]21CCCC1)C(O)(c1ccccc1)c1ccccc1 (stereo partly specified)
inactive: [1] | [2] | [3] | [5]
